# Screening data as filed in PubChem.
# This excerpt belongs to a sample that is enriched for hits.
# HIV RNase H inh-1: inhibitors of HIV-1 reverse transcriptase RNase H; RT-RNase H RNA/DNA duplex cleavage, fluorescence; inhibition, % at 10 µM; 65,000 compounds, 1.9% hits; AID 565; in the data active = inhibition above about 50%
# HIV RNase H inh-2: confirmation of HIV-1 reverse transcriptase RNase H inhibitors. inhibition, % at 10 µM. shares compounds with HIV RNase H inh-1. Recombinant RT RNase H, fluorescent RNA/DNA duplex cleavage. 1,000 compounds, 39% hits; in the data active = inhibition above about 48%; inconclusive = no clear call, values can overlap the other calls
# * = called active by the depositor; ? = inconclusive.
SMILES,HIV RNase H inh-1,others
CCC(=O)N1CCc2cc(S(=O)(=O)NC(CC(C)C)C(=O)N3CCc4ccccc43)ccc21 (stereo unspecified),1,
Cc1nc2sc(C(=O)O)c(N)c2c2c1COC(C)(C)C2,9,
O=c1o[nH]c(-c2ccccc2)c1C1=NCCCCC1,-59,
Cc1noc(C)c1COC(=O)CCN1c2ccccc2Sc2ccccc21,-36,
CN1CCN(c2ccccc2NC(=O)C(Cc2ccccc2)n2cccc2)CC1 (stereo unspecified),-11,
O=C(Nc1nc2c(s1)CCCC2)C1COc2ccccc2O1 (stereo unspecified),-11,
c1ccc(OCc2nnc3sc(-c4cccs4)nn23)cc1,-20,
COc1ccc(C2c3c(oc4ccc(Cl)cc4c3=O)C(=O)N2Cc2ccco2)cc1OC (stereo unspecified),94*,HIV RNase H inh-2=60*
CCOCCCNC(=O)N[C@@H](Cc1ccccc1)C(=O)OC,-4,
COC(=O)CSc1ncnc2c1sc1nc(-c3ccco3)c3c(c12)CC(C)(C)OC3,60*,HIV RNase H inh-2=43
CCCCN(C)CCCNC(=O)c1ccc2c(c1)NC(=O)C(N1CCOCC1)S2 (stereo unspecified),-3,
COc1cc(C2C3CN(C)CC=C3C(C#N)=C(N)C2(C#N)C#N)ccc1OC(C)C (stereo unspecified),1,
CCn1c(=O)cc(SCC(=O)NCCCN2CCN(c3ccc(F)cc3)CC2)c2ccccc21,66*,HIV RNase H inh-2=38
O=c1c2cc3c(cc2[nH]c(=S)n1Cc1ccco1)OCO3,-8,
COc1ccc2c(CC(=O)NCc3ccc4c(c3)OCO4)coc2c1,7,
O=C(c1csc2c1CCCCC2)N1CCN(c2ncccn2)CC1,-4,
COc1cccc(C2C(C#N)=C(N)OC(C(C)(C)C)=C2C#N)c1 (stereo unspecified),-5,
COC(=O)Cc1cc(=O)[nH]c(/N=C(\N)Nc2ccc(C)cc2C)n1,-6,
O=C(CSC1=NCCS1)Nc1ccnc2ccccc12,-81,
O=C1CN(C(=O)COC(=O)CCC(=O)c2ccc3c(c2)OCCO3)c2ccccc2N1,-25,
Cc1ccc2oc(-c3ccc(NC(=O)c4cccnc4)cc3)nc2c1,-1,
COc1ccc(C2C(C#N)=C(/N=C/N3CCN(C)CC3)OC3=C2C(=O)CC(C)(C)C3)cc1OC (stereo unspecified),-2,
Nc1cccc(-n2nncc2-c2ccccc2)c1,-22,
COCCn1c(SCc2c(F)cccc2Cl)nc2c1c(=O)[nH]c(=O)n2C,57*,HIV RNase H inh-2=4
C#CCSC1=C(C#N)C(c2cccs2)C(C(=O)OCC)=C(C)N1 (stereo unspecified),9,
SMILES,HIV RNase H inh-1,others
C=CCn1nnc2sc3c(c2c1=O)CCC(C)C3 (stereo unspecified),-17,
COC(=O)c1sc(NC(=O)CSc2nnnn2-c2ccc(C)cc2C)nc1C,64*,HIV RNase H inh-2=9
CCOc1ccc(N(CC(=O)N2CCc3ccccc32)S(=O)(=O)c2c(C)noc2C)cc1,5,
COc1ccccc1-c1nnc2n1N=C(C(C)(C)C)CS2,-18,
COc1cc(C)nc(Oc2ccc(OCCOc3ccc(C)cc3)nn2)n1,-3,
COC(=O)c1ccccc1NC(NC(=O)c1ccco1)C(=O)c1ccc(C)cc1 (stereo unspecified),0,
O=c1/c(=C\c2cccn2-c2ccccc2)sc2nc3ccccc3n12,89*,HIV RNase H inh-2=61*
CCSc1cnc(-c2ccccc2)n1CC,-15,
CCOC(=O)N1CCN(S(=O)(=O)c2ccc3c(c2)SC(C)C(=O)N3)CC1 (stereo unspecified),-9,
Cc1nc2c3ccccc3[nH]c(=O)n2n1,-10,
COc1ccc(OC)c(S(=O)(=O)Nc2ccc(C(N)=O)cc2)c1,-8,
CCCOc1ccc([C@@H]2C3CN(C(=O)OCC)CC=C3C(C#N)=C(N)C2(C#N)C#N)cc1OC (stereo partly specified),70*,HIV RNase H inh-2=19
CCCNS(=O)(=O)c1ccc(OCC(=O)NCc2ccc3c(c2)OCO3)cc1,-19,
COc1ccc(NC(=O)N2CCCCC2)cc1,0,
COc1ccc(C2C(C#N)=C(N)N3C(=C2C#N)Sc2ccccc23)cc1 (stereo unspecified),87*,HIV RNase H inh-2=60*
CCOC(=O)c1c(C)[nH]sc1=S,13,
COc1cccc2c1OC1(C)CC2/C(=C(\C)O)C(=O)N1 (stereo unspecified),0,
O=C(NCCCN1CCOCC1)c1cccs1,-11,
Cn1c(-c2ccc(C(C)(C)C)cc2)n[nH]c1=S,38,
c1ccc2c(-n3cccn3)cccc2c1,-17,
COc1ccc(N2CCN(S(=O)(=O)c3cccs3)CC2)cc1,-11,
O=C1C(Cl)=C(N2CCCCC2)C(=O)N1c1ccccc1Cl,72*,HIV RNase H inh-2=40
O=C(Nc1nnc(-c2ccc3c(c2)OCCO3)o1)c1ccc(Cc2ccccc2)cc1,59*,HIV RNase H inh-2=10
